Reference: PubChem BioAssay (NCATS)
Inconclusive results are not listed. The source made the active and inactive calls. Calls follow the shape of the dose curve; as a rule, active = well fitted inhibition curve with a large enough effect; inconclusive = small, poorly fitted or top-dose-only effect; inactive = flat fitted curve, though single readings scatter.

How the values were obtained:
Test in all cases: qHTS profiling for inhibitors of Plasmodium falciparum proliferation (AID 504749); also: nearly all actives have a fitted effect of over 60% in size
Conditions in all cases: P. falciparum in erythrocytes, SYBR Green DNA, 72 h; series mostly up to 28.7 µM
CP211 = test system: CP211
In short: (§1)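 SYBR Green fluorescence of parasite DNA, read after lysis and overnight dark incubation, measured growth over 72 h in erythrocyte culture at 0.3% parasitemia and 2.5% hematocrit. Data normalised to DMSO and 0.29 uM artemisinin, with plate-drift correction.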

CP215 = test system: CP215
In short: as §1

CP217 = test system: CP217
In short: as §1

CP237 = test system: CP237
In short: as §1

CP238 = test system: CP238
In short: as §1

CP247 = test system: CP247
In short: as §1

CP250 = test system: CP250
In short: as §1

CP252 = test system: CP252
In short: as §1

CP256 = test system: CP256
In short: as §1

CP260 = test system: CP260
In short: as §1

CP262 = test system: CP262
In short: as §1

CP265 = test system: CP265
In short: as §1

CP266 = test system: CP266
In short: as §1

CP268 = test system: CP268
In short: as §1

CP269 = test system: CP269
In short: as §1

CP286 = test system: CP286
In short: as §1

CP291 = test system: CP291
In short: as §1

CP305 = test system: CP305
In short: as §1

CP315 = test system: CP315
In short: as §1

CP325 = test system: CP325
In short: as §1

CP329 = test system: CP329
In short: as §1

CP335 = test system: CP335
In short: as §1

DFO2036 = test system: DFO2036
In short: as §1

Dd2 = test system: Dd2
In short: as §1

ECU = test system: ECU
In short: as §1

FAB9 = test system: FAB9
In short: as §1

GB4 = test system: GB4
In short: as §1

HB3 = test system: HB3
In short: as §1

ICS = test system: ICS
In short: as §1

JCK = test system: JCK
In short: as §1

N140 = test system: N140
In short: as §1

P93_24 = test system: P93_24
In short: as §1

P94_40 = test system: P94_40
In short: as §1

PAD = test system: PAD
In short: as §1

PC15 = test system: PC15
In short: as §1

PC49 = test system: PC49
In short: as §1

SC27B = test system: SC27B
In short: as §1

TAB109 = test system: TAB109
In short: as §1

TAB113 = test system: TAB113
In short: as §1

TAB165 = test system: TAB165
In short: as §1

Measured: Potency

COc1ccc(CCNC[C@@H](O)c2ccc(O)cc2)cc1OC
inactive: all assays above
